{"source": "ChEMBL document CHEMBL2218924", "about": "“A broad activity screen in support of a chemogenomic map for kinase signalling research and drug discovery” (Biochem J, 2013)", "key": {"[1]": {"biological_target": "Tyrosine-protein kinase SYK (Homo sapiens) (UniProt P43405)", "details": "at 10 µM"}, "[2]": {"biological_target": "T1, Mitogen-activated protein kinase kinase kinase 7 (Homo sapiens) (UniProt O43318)", "T1 sequence (whole entry)": "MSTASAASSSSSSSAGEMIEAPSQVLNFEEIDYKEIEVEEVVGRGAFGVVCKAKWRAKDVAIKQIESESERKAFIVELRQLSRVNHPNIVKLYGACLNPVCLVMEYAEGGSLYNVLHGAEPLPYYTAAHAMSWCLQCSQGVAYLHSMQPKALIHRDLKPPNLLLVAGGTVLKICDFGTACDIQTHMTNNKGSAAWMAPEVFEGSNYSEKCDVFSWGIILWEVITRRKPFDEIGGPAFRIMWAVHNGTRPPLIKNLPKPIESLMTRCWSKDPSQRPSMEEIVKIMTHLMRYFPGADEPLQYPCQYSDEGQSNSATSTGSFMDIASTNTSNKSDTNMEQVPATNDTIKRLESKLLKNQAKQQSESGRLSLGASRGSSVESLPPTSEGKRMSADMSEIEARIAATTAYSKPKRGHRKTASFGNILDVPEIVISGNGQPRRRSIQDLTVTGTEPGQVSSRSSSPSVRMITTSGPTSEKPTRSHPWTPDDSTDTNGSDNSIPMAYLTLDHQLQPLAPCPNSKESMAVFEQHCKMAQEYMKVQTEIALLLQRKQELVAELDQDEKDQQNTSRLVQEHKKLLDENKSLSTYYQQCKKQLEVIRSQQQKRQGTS", "details": "at 1 µM"}, "[3]": {"biological_target": "T1, Mitogen-activated protein kinase kinase kinase 7 (Homo sapiens)", "details": "at 10 µM"}, "[4]": {"biological_target": "T2, Serine/threonine-protein kinase TAO1 (Homo sapiens) (UniProt Q7L7X3)", "T2 sequence (whole entry)": "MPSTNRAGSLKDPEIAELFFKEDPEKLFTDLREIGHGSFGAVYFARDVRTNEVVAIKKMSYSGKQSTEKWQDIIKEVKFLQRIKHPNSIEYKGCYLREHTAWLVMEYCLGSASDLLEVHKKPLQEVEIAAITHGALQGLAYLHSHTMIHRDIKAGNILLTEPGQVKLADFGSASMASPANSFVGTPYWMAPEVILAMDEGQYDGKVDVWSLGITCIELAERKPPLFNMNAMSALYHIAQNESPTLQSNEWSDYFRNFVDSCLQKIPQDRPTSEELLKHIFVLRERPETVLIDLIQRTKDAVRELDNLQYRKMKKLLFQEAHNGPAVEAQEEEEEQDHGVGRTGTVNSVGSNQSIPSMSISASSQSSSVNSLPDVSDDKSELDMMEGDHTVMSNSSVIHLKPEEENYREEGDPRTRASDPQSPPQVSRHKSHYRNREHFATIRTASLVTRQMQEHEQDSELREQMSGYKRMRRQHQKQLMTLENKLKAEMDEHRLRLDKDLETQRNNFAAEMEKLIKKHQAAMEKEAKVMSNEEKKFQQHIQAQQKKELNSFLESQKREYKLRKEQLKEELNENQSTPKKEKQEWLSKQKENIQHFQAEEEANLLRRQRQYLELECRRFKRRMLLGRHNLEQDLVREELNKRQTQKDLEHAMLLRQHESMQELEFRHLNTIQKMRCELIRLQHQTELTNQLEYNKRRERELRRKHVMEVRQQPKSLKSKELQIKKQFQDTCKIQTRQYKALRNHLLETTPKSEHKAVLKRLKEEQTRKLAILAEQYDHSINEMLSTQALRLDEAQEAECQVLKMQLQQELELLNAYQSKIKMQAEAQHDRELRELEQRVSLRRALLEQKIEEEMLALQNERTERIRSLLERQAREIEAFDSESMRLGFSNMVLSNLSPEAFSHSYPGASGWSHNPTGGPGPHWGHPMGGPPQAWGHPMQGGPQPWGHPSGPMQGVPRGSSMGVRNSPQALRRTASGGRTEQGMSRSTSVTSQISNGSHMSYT", "details": "at 1 µM"}, "[5]": {"biological_target": "T2, Serine/threonine-protein kinase TAO1 (Homo sapiens)", "details": "at 10 µM"}, "[6]": {"biological_target": "T3, Serine/threonine-protein kinase TAO2 (Homo sapiens) (UniProt Q9UL54)", "T3 sequence (whole entry)": "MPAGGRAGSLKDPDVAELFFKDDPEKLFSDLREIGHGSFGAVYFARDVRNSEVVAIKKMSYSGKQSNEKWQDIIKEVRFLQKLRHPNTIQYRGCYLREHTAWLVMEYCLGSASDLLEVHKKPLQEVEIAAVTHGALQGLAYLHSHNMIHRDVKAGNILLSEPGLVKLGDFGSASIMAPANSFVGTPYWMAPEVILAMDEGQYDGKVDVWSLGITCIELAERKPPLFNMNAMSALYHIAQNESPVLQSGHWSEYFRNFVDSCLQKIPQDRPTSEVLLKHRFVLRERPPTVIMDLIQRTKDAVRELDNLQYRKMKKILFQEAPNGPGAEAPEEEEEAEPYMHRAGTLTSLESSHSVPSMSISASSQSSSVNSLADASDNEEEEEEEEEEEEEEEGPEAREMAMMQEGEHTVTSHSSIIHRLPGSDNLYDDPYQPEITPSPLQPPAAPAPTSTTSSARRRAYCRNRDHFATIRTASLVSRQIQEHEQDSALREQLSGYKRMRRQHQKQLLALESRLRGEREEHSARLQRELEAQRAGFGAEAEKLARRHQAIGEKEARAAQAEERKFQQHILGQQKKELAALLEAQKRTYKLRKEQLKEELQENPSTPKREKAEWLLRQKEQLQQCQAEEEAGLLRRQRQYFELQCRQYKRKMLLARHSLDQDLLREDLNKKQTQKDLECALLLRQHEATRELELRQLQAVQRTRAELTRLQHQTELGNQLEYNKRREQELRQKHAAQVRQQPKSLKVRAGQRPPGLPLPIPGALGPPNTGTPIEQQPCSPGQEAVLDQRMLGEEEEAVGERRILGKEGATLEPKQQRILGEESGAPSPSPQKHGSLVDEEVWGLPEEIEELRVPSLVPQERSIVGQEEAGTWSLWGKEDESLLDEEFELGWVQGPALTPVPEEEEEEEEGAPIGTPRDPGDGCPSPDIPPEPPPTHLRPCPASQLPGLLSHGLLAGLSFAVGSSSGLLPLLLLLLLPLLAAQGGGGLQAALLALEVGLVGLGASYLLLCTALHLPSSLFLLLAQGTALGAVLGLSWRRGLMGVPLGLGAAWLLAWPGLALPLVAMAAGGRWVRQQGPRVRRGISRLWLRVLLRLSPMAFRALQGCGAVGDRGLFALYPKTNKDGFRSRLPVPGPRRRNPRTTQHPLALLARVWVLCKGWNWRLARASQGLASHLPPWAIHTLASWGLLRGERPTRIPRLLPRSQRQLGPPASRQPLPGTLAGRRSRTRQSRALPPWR", "details": "at 1 µM"}, "[7]": {"biological_target": "T3, Serine/threonine-protein kinase TAO2 (Homo sapiens)", "details": "at 10 µM"}, "[8]": {"biological_target": "T4, Serine/threonine-protein kinase TAO3 (Homo sapiens) (UniProt Q9H2K8)", "T4 sequence (whole entry)": "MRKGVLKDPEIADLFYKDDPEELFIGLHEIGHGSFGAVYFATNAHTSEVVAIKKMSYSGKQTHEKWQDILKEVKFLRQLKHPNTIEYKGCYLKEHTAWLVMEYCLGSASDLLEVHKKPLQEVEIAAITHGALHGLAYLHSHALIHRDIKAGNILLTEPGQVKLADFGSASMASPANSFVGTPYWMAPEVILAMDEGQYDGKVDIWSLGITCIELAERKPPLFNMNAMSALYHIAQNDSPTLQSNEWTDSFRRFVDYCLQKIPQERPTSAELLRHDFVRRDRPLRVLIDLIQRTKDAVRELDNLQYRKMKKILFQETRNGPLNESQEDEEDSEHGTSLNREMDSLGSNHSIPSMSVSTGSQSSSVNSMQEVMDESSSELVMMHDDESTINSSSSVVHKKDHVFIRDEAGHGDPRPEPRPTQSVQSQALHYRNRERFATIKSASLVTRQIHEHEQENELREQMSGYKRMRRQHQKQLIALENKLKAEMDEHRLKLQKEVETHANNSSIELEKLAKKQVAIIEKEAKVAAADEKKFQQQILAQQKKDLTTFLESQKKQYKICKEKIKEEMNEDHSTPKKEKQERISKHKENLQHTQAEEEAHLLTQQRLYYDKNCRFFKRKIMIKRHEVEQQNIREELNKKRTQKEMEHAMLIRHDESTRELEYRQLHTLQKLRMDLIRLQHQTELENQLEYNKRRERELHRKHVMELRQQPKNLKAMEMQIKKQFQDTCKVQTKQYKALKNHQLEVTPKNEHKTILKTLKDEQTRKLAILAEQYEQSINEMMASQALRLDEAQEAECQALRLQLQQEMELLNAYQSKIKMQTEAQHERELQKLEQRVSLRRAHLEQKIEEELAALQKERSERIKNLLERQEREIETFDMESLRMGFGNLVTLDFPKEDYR", "details": "at 1 µM"}}}
{"smiles": "O=C1Nc2ccc(Cl)cc2/C1=C/c1cc(Cl)c(O)c(Cl)c1", "values": [{"measurement": "residual activity", "setting": "[1]", "value": 56, "unit": "%"}, {"measurement": "residual activity", "setting": "[2]", "value": 83, "unit": "%"}, {"measurement": "residual activity", "setting": "[3]", "value": 75, "unit": "%"}, {"measurement": "residual activity", "setting": "[4]", "value": 62, "unit": "%"}, {"measurement": "residual activity", "setting": "[5]", "value": 35, "unit": "%"}, {"measurement": "residual activity", "setting": "[6]", "value": 72, "unit": "%"}, {"measurement": "residual activity", "setting": "[7]", "value": 58, "unit": "%"}, {"measurement": "residual activity", "setting": "[8]", "value": 61, "unit": "%"}]}
